Results reported in PubChem BioAssay (NCI).
The panel holds about 83,000 compounds, 20% with a hit somewhere; the sample as a whole holds those more often.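 Values shown are percent growth following 48 h exposure of cells in 96-well plates to a single concentration of compound; below 10 was considered active.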 Values without a mark were called inactive. The source made the active and inactive calls.

What was measured:
Assay in all cases: NCI-60 one-dose screen, 48 h (100 = growth as untreated, 0 = no growth, -100 = all killed)
Details in all cases: 10 µM
[1] = system: DU-145 prostate
[2] = system: K-562 leukemia
[3] = system: MALME-3M melanoma
[4] = system: MDA-MB-231 breast
[5] = system: RXF 393 renal
[6] = system: SF-268 CNS
[7] = system: SF-295 CNS
[8] = system: SF-539 CNS
[9] = system: UACC-257 melanoma
[10] = system: M14 melanoma
[11] = system: HCT-15 colon
[12] = system: HT29 colon
[13] = system: SNB-75 CNS
[14] = system: SNB-19 CNS
[15] = system: U251 CNS
[16] = system: PC-3 prostate
[17] = system: SK-MEL-5 melanoma
[18] = system: UACC-62 melanoma
[19] = system: LOX IMVI melanoma
[20] = system: SK-MEL-28 melanoma

Structure (SMILES): Nc1nc(-c2ccc(Cl)cc2)cc(-c2cc3ccccc3oc2=O)n1
- growth [1]: 106%
- growth [2]: 114%
- growth [3]: 80%
- growth [4]: 93.9%
- growth [5]: 112%
- growth [6]: 104%
- growth [7]: 89.1%
- growth [8]: 117%
- growth [9]: 132%
- growth [10]: 95.3%
- growth [11]: 102%
- growth [12]: 93.5%
- growth [13]: 68.4%
- growth [14]: 94%
- growth [15]: 99.4%
- growth [16]: 97.8%
- growth [17]: 91.2%
- growth [18]: 92.5%
- growth [19]: 92.8%
- growth [20]: 110%

Structure (SMILES): COc1cccc(-c2nc3sccn3c2-c2cccc(S(C)(=O)=O)c2)c1
- growth [1]: 110%
- growth [2]: 95.5%
- growth [3]: 129%
- growth [4]: 93.4%
- growth [5]: 84.1%
- growth [6]: 100%
- growth [7]: 94.4%
- growth [8]: 94.3%
- growth [9]: 115%
- growth [10]: 119%
- growth [11]: 95.3%
- growth [12]: 118%
- growth [13]: 95.1%
- growth [14]: 99.2%
- growth [15]: 106%
- growth [16]: 94.7%
- growth [17]: 94.8%
- growth [18]: 99.4%
- growth [19]: 88.6%
- growth [20]: 112%

Structure (SMILES): CCC(c1ccc(OC)cc1)C(CC)c1ccc(O)c(CN2CCN(C)CC2)c1 (stereo not given)
- growth [1]: 92.4%
- growth [2]: 9.45% (active)
- growth [3]: 6.2% (active)
- growth [4]: 56.3%
- growth [5]: 39.3%
- growth [6]: 80.6%
- growth [7]: 28.9%
- growth [8]: 67.4%
- growth [9]: -5.73% (active)
- growth [10]: -19.5% (active)
- growth [11]: 1.58% (active)
- growth [12]: 12.1%
- growth [13]: 56.9%
- growth [14]: 74.5%
- growth [15]: 29.8%
- growth [16]: 45.1%
- growth [17]: 4.57% (active)
- growth [18]: -30.5% (active)
- growth [19]: 46.2%
- growth [20]: -13.2% (active)

Structure (SMILES): CC(C)(C)OC(=O)CN1CCc2c(sc3ncnc(N/N=C/c4ccccc4Br)c23)C1
- growth [1]: 94.6%
- growth [2]: 16.6%
- growth [3]: 93.2%
- growth [4]: 65.5%
- growth [5]: 70.3%
- growth [6]: 76.9%
- growth [7]: 99.2%
- growth [8]: 84.1%
- growth [9]: 92.7%
- growth [10]: 73.4%
- growth [11]: 37%
- growth [12]: 81.6%
- growth [13]: 52.6%
- growth [14]: 81.2%
- growth [15]: 77.9%
- growth [16]: 47.9%
- growth [17]: 55.1%
- growth [18]: 39.5%
- growth [19]: 53.7%
- growth [20]: 90.9%

Structure (SMILES): O=C1CC(SC(=S)C2CCCC2=O)C(=O)N1 (stereo not given)
- growth [1]: 108%
- growth [2]: 98%
- growth [3]: 104%
- growth [4]: 105%
- growth [5]: 115%
- growth [6]: 102%
- growth [7]: 104%
- growth [8]: 104%
- growth [9]: 90.4%
- growth [10]: 101%
- growth [11]: 98.1%
- growth [12]: 103%
- growth [13]: 105%
- growth [14]: 94.7%
- growth [15]: 97.1%
- growth [16]: 97.1%
- growth [17]: 103%
- growth [18]: 102%
- growth [19]: 97.5%
- growth [20]: 113%

Structure (SMILES): Brc1ccc2c(c1)-c1ccccc1C1=NCCN12
- growth [1]: -21.1% (active)
- growth [2]: 4.71% (active)
- growth [3]: -31.5% (active)
- growth [4]: -7.62% (active)
- growth [5]: -62.6% (active)
- growth [6]: -2.39% (active)
- growth [7]: -50.7% (active)
- growth [8]: -1.45% (active)
- growth [9]: -23.9% (active)
- growth [10]: -51.8% (active)
- growth [11]: 1.51% (active)
- growth [12]: -14.9% (active)
- growth [13]: 8.5% (active)
- growth [14]: 16.2%
- growth [15]: -10.7% (active)
- growth [16]: 2.13% (active)
- growth [17]: -77.2% (active)
- growth [18]: -13.4% (active)
- growth [19]: -69.4% (active)
- growth [20]: 0.722% (active)

Structure (SMILES): C1CN(CC2CCC(CN3CCOCC3)O2)CCO1 (stereo not given)
- growth [1]: 111%
- growth [2]: 63.1%
- growth [3]: -4.36% (active)
- growth [4]: 118%
- growth [5]: 112%
- growth [6]: 104%
- growth [7]: 99.7%
- growth [8]: 98%
- growth [9]: 103%
- growth [10]: 95.9%
- growth [11]: 101%
- growth [12]: 102%
- growth [13]: 96.5%
- growth [14]: 105%
- growth [15]: 108%
- growth [16]: 105%
- growth [17]: 105%
- growth [18]: 106%
- growth [19]: 93.2%
- growth [20]: 105%

Structure (SMILES): CN(C)c1ccc(/C=N/NC(=O)c2cccc3ccccc23)c(Cl)c1
- growth [1]: 17.1%
- growth [2]: 11.6%
- growth [3]: 53.4%
- growth [4]: 67.7%
- growth [5]: 7.47% (active)
- growth [6]: 59%
- growth [7]: 19.1%
- growth [8]: 19.9%
- growth [9]: 35.8%
- growth [10]: 27.6%
- growth [11]: 27.9%
- growth [12]: 12.9%
- growth [13]: 20.3%
- growth [14]: 52.6%
- growth [15]: 23.9%
- growth [16]: 20.3%
- growth [17]: 24.3%
- growth [18]: 46.4%
- growth [19]: 37.9%
- growth [20]: 42%

Structure (SMILES): CC(C)c1cc(N=O)cc(C(C)C)c1O
- growth [1]: 119%
- growth [2]: 106%
- growth [3]: 110%
- growth [4]: 99.3%
- growth [5]: 110%
- growth [6]: 104%
- growth [7]: 102%
- growth [8]: 109%
- growth [9]: 94.8%
- growth [10]: 123%
- growth [11]: 98.4%
- growth [12]: 109%
- growth [13]: 99.9%
- growth [14]: 95.2%
- growth [15]: 98.5%
- growth [16]: 97.5%
- growth [17]: 105%
- growth [18]: 96.3%
- growth [19]: 96.1%
- growth [20]: 105%

Structure (SMILES): NS(=O)(=O)Oc1ccc2c(ccn2C(=O)C23CC4CC(CC(C4)C2)C3)c1
- growth [1]: 116%
- growth [2]: 101%
- growth [3]: 115%
- growth [4]: 102%
- growth [5]: 115%
- growth [6]: 111%
- growth [7]: 97.8%
- growth [8]: 103%
- growth [9]: 102%
- growth [10]: 112%
- growth [11]: 110%
- growth [12]: 102%
- growth [13]: 117%
- growth [14]: 98.5%
- growth [15]: 99.2%
- growth [16]: 103%
- growth [17]: 95%
- growth [18]: 98.8%
- growth [19]: 98.8%
- growth [20]: 101%

Structure (SMILES): COc1cc(-c2nn(-c3cccc(NC(=O)NCCNS(=O)(=O)c4ccc(Cl)cc4)c3)cc2-c2ccncc2)ccc1Cl
- growth [1]: 11.5%
- growth [2]: 2.85% (active)
- growth [3]: 10.9%
- growth [4]: -2.68% (active)
- growth [5]: -13.6% (active)
- growth [6]: 13.1%
- growth [7]: -44.8% (active)
- growth [8]: -38.5% (active)
- growth [9]: 33%
- growth [10]: -24.7% (active)
- growth [11]: 26.5%
- growth [12]: -24.4% (active)
- growth [13]: 0.927% (active)
- growth [14]: 38.1%
- growth [15]: -0.109% (active)
- growth [16]: 7.5% (active)
- growth [17]: -74.6% (active)
- growth [18]: 25.6%
- growth [19]: -0.864% (active)
- growth [20]: 21.4%

Structure (SMILES): CCCN(CCC)C(=O)[C@H](CC)[C@@H]1CC[C@@H](C)[C@@H]([C@H](C)[C@@H](O)[C@@H](C)C(=O)[C@H](CC)C2O[C@]3(C=C[C@@H](O)[C@]4(CC[C@@](C)([C@H]5CC[C@](O)(CC)[C@H](C)O5)O4)O3)[C@H](C)C[C@@H]2C)O1 (stereo not given in full)
- growth [1]: 31.5%
- growth [2]: 10.4%
- growth [3]: -13.3% (active)
- growth [4]: -40.3% (active)
- growth [5]: -6.32% (active)
- growth [6]: 24.5%
- growth [7]: -5.79% (active)
- growth [8]: 8.44% (active)
- growth [9]: 8.4% (active)
- growth [10]: 13.9%
- growth [11]: -9.51% (active)
- growth [12]: 7.02% (active)
- growth [13]: -12.8% (active)
- growth [14]: 17.8%
- growth [15]: 21.5%
- growth [16]: 6.69% (active)
- growth [17]: -92.4% (active)
- growth [18]: 14.9%
- growth [19]: 1.21% (active)
- growth [20]: 24.2%

Structure (SMILES): COc1cc2cc(Oc3ccc(NC(=O)c4ccc(Cl)c(C(F)(F)F)c4)cc3)c(C)nc2cc1OC
- growth [1]: 43%
- growth [2]: 14.8%
- growth [3]: 37.2%
- growth [4]: 48.3%
- growth [5]: 50.8%
- growth [6]: 56.1%
- growth [7]: 7.81% (active)
- growth [8]: 57.3%
- growth [9]: 36.8%
- growth [10]: 18.4%
- growth [11]: 26.9%
- growth [12]: 26%
- growth [13]: 68.4%
- growth [14]: 39.3%
- growth [15]: 2.03% (active)
- growth [16]: 4.32% (active)
- growth [17]: 25.5%
- growth [18]: 13.9%
- growth [19]: 33%
- growth [20]: 66.9%

Structure (SMILES): COc1cc2cc(Oc3ccc(NC(=O)c4cc(C(F)(F)F)cc(C(F)(F)F)c4)cc3)c(C)nc2cc1OC
- growth [1]: 60.4%
- growth [2]: 23.3%
- growth [3]: 73.7%
- growth [4]: 59.2%
- growth [5]: 56.8%
- growth [6]: 74.7%
- growth [7]: 6.46% (active)
- growth [8]: 75.2%
- growth [9]: 60.4%
- growth [10]: 61.6%
- growth [11]: 38.1%
- growth [12]: 49.8%
- growth [13]: 62.1%
- growth [14]: 49.9%
- growth [15]: 13.3%
- growth [16]: 17.5%
- growth [17]: 16.6%
- growth [18]: 33.2%
- growth [19]: 66%
- growth [20]: 84.9%

Structure (SMILES): COc1cc(-c2nc3ccccc3o2)cc(CN2CCCCC2)c1O
- growth [1]: 12.9%
- growth [2]: 32.7%
- growth [3]: 28.9%
- growth [4]: 70.9%
- growth [5]: 94.8%
- growth [6]: 68.2%
- growth [7]: 32.5%
- growth [8]: 83.5%
- growth [9]: 75.2%
- growth [10]: 34.9%
- growth [11]: 41.4%
- growth [12]: 87.2%
- growth [13]: 57.6%
- growth [14]: 83.3%
- growth [15]: 47.5%
- growth [16]: 41.8%
- growth [17]: -83.3% (active)
- growth [18]: -15.3% (active)
- growth [19]: -18.6% (active)
- growth [20]: 59.5%
